Data as given in the supplement of paper PMC11732987, “Enantioselective OTUD7B fragment discovery through chemoproteomics screening and high-throughput optimisation” (Communications Chemistry, 2025).

Columns and labels:
Assay in all cases: log2 ratio of Biotin-Ahx-Ub-VS probe labelling (fragment/DMSO); higher = less target engagement (more negative = stronger competition), active = hit call of the paper (q ≤ 0.05, log2 ratio ≤ -1)
Details in all cases: compound concentration: 200 uM; treatment time: 3 h
USP42 = molecular target: T1, USP42 (UniProt Q9H9J4)
T1 sequence (whole entry): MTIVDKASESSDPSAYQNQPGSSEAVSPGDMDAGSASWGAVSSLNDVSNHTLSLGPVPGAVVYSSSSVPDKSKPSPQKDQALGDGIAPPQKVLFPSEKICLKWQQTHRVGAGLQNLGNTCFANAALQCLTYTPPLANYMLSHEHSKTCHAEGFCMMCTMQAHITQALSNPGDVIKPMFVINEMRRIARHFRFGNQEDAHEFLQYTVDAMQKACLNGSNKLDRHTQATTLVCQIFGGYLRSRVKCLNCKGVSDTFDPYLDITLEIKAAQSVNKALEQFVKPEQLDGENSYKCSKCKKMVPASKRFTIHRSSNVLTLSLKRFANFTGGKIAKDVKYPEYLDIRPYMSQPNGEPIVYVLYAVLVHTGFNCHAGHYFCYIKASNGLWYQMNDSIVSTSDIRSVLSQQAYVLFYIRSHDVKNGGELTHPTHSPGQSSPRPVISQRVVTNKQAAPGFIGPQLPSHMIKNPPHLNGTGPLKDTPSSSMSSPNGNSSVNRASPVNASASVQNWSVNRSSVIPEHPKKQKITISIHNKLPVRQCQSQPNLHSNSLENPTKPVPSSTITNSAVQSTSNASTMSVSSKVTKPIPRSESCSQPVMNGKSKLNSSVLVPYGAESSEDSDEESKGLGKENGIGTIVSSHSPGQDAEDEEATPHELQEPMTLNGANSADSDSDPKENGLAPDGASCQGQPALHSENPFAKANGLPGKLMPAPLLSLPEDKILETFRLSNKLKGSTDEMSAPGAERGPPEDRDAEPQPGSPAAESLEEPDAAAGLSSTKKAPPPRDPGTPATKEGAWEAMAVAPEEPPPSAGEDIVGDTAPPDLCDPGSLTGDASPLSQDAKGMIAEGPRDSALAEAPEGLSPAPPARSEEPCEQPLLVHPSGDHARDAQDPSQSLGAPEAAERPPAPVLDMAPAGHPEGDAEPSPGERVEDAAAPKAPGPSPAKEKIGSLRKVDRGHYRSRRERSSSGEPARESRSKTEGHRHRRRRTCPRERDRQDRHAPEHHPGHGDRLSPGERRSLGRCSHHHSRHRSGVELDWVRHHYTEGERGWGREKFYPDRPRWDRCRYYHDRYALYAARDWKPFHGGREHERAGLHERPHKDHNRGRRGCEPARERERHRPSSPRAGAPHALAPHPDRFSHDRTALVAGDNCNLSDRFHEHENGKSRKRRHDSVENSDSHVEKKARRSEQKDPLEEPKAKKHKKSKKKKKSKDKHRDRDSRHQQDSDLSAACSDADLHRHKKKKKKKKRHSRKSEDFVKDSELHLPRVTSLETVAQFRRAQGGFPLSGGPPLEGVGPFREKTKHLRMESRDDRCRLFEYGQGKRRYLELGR
Outline: (§1)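 HEK293T lysate in Tris/CHAPS/IGEPAL buffer with protease inhibitors (495 µg per sample) was given fragment at 200 µM or vehicle for 3 h, in triplicate. It then received Biotin-Ahx-Ub-VS at 0.5 µM final for 1 h. Labelled DUBs were NeutrAvidin-enriched, digested with LysC and trypsin, and run by diaPASEF LC-MS/MS. Values are average log2 fragment/vehicle ratios by unpaired t-test on global-median-normalised Spectronaut quantities of proteins with ≥2 unique peptides.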

USP46 = USP46 (UniProt P62068)
Outline: as §1

USP47 = molecular target: T2, USP47 (UniProt Q96K76)
T2 sequence (whole entry): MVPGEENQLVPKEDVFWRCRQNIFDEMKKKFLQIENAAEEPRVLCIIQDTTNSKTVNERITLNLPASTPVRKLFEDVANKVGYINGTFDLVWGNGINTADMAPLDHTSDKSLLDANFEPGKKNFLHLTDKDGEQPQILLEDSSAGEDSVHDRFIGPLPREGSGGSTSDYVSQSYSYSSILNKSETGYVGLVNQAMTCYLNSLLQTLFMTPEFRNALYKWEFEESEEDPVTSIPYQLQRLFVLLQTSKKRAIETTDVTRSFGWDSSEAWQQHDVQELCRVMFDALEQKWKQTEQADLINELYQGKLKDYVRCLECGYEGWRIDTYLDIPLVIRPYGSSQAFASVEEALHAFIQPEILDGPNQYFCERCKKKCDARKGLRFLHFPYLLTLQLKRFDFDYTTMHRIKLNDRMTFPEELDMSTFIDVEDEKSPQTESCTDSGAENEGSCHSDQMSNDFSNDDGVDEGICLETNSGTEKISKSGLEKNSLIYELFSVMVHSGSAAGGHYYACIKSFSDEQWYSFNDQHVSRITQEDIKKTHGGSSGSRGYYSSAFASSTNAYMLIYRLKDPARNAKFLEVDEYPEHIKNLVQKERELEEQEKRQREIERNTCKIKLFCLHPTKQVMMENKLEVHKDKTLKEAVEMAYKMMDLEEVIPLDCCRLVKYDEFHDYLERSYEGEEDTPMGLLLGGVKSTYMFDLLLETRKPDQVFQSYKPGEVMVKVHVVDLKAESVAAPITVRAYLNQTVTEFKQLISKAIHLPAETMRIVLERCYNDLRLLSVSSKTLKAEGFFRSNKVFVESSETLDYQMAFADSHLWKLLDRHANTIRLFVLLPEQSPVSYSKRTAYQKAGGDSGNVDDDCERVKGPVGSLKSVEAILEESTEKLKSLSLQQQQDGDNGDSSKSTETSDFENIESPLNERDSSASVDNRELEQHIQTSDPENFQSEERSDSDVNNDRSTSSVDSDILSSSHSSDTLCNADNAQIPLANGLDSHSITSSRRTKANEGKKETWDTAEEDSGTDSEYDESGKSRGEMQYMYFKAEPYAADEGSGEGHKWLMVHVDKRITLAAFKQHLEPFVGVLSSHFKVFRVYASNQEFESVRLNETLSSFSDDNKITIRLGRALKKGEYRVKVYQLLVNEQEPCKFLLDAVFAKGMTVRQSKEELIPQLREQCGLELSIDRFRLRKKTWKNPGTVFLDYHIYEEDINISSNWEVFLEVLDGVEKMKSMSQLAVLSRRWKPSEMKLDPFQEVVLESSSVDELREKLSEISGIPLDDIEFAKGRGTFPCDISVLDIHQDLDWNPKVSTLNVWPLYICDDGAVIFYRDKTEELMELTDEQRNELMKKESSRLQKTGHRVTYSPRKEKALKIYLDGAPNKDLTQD
Outline: as §1

USP48 = molecular target: T3, USP48 (UniProt Q86UV5)
T3 sequence (whole entry): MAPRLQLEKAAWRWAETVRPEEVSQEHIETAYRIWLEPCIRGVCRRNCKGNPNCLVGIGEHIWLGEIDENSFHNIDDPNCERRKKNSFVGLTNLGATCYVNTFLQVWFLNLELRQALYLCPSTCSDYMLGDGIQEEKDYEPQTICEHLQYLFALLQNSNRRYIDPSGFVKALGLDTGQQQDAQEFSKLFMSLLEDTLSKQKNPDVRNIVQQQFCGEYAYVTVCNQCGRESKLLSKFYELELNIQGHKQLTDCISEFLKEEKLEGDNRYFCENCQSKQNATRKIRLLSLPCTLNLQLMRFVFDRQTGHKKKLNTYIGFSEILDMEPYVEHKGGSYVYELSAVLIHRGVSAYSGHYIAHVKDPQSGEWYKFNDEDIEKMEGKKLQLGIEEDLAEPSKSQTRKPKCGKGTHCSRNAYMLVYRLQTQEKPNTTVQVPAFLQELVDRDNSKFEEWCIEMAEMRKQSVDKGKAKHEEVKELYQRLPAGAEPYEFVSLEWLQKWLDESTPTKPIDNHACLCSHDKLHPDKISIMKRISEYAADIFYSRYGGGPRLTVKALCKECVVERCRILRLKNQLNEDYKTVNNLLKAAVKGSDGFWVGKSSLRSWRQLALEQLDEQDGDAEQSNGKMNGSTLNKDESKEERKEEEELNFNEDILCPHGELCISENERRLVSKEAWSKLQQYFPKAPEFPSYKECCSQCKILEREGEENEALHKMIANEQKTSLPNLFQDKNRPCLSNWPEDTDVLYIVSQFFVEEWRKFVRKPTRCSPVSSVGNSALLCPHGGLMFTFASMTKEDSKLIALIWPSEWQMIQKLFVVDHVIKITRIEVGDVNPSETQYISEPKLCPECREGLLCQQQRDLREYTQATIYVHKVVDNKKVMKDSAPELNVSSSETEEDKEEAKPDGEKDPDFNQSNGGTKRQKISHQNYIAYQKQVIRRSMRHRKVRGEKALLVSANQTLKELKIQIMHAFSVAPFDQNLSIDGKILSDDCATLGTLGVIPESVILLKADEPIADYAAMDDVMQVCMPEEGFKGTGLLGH
Outline: as §1

USP5 = molecular target: T4, USP5 (UniProt P45974)
T4 sequence (whole entry): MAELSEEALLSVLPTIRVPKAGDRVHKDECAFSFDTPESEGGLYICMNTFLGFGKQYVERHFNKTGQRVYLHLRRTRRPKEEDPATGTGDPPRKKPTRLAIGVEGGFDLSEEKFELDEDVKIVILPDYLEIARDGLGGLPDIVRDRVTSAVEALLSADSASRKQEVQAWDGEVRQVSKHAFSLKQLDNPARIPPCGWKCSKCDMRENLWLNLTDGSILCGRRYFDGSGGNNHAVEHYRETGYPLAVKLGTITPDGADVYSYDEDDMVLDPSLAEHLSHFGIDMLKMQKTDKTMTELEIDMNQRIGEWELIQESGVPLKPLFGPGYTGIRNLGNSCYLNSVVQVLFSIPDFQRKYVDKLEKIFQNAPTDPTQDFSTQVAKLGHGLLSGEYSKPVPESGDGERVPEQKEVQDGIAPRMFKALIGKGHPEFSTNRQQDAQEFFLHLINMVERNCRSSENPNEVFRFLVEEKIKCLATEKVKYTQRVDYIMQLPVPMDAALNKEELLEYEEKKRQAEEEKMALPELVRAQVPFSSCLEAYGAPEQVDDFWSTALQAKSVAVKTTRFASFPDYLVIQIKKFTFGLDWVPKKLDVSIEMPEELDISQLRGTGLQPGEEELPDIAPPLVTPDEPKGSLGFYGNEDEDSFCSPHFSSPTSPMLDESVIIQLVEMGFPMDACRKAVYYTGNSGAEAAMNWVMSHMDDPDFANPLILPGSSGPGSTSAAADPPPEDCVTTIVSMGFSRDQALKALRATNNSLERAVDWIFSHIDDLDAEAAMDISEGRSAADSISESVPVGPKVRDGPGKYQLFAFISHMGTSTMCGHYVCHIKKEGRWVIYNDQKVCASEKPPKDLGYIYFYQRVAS
Outline: as §1

USP54 = USP54 (UniProt Q70EL1)
Outline: as §1

USP7 = USP7 (UniProt Q93009)
Outline: as §1

USP8 = molecular target: T5, USP8 (UniProt P40818)
T5 sequence (whole entry): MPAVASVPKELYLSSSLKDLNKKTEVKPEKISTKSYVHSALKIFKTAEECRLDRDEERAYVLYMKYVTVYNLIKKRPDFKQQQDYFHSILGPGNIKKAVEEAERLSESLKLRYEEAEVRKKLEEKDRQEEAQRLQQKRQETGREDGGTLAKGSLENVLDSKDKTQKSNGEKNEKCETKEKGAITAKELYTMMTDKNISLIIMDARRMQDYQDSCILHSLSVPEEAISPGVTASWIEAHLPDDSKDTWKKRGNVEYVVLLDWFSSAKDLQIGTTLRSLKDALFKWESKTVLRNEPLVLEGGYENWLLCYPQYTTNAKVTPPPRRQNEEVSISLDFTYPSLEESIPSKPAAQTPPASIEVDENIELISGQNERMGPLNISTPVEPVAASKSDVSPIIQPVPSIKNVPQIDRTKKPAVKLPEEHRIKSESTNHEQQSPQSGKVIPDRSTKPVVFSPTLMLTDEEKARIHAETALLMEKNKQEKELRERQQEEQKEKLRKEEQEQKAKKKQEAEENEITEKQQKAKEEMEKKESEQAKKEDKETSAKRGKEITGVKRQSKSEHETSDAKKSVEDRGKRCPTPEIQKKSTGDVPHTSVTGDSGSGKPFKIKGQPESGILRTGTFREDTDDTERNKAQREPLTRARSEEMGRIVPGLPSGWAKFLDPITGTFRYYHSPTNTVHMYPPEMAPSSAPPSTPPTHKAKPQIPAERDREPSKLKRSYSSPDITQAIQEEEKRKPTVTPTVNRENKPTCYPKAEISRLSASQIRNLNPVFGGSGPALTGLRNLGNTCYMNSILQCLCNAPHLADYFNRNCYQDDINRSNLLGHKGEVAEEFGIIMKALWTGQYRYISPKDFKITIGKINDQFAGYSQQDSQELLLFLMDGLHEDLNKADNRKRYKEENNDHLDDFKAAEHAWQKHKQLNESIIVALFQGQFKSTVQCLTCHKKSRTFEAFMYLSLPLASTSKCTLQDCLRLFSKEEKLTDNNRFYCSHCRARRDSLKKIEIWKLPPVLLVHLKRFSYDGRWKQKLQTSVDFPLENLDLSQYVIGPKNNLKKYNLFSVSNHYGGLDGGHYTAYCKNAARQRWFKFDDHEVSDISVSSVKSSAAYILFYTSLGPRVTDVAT
Outline: as §1

USP9X = USP9X (UniProt Q93008)
Outline: as §1

UniProt O00487 = molecular target: UniProt O00487
Outline: as §1

Measured: log2 ratio of Biotin-Ahx-Ub-VS probe labelling

Chain of USP7 (Q93009 whole entry, looked up): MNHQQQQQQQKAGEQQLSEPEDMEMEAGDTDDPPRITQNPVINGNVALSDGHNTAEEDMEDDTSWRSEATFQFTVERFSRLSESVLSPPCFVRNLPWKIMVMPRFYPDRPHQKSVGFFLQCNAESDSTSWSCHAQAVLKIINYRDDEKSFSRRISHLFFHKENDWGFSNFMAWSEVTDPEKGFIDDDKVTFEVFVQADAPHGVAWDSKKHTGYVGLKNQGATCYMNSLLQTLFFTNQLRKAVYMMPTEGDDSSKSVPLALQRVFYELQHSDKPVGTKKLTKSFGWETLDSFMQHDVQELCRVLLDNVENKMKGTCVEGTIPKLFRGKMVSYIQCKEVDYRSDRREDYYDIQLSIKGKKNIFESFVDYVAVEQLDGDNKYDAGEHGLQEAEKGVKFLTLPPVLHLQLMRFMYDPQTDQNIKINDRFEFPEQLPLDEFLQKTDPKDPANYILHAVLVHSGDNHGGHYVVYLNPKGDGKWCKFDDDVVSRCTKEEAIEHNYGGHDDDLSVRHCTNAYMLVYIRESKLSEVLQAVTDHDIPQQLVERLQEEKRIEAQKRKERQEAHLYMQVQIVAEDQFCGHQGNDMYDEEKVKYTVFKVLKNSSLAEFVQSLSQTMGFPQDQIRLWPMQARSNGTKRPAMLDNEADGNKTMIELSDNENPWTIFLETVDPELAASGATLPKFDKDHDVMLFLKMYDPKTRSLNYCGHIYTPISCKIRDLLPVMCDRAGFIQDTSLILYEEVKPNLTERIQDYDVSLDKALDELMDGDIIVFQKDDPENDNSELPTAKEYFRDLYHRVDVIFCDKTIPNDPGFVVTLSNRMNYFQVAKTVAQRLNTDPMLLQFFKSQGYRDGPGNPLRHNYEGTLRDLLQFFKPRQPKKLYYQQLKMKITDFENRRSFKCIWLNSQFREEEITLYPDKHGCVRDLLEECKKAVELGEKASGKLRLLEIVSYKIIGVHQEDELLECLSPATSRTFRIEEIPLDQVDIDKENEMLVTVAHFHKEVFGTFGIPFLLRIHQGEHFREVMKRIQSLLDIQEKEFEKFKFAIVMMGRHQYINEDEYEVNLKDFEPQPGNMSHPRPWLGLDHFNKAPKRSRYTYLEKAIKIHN
Chain of USP46 (P62068 whole entry): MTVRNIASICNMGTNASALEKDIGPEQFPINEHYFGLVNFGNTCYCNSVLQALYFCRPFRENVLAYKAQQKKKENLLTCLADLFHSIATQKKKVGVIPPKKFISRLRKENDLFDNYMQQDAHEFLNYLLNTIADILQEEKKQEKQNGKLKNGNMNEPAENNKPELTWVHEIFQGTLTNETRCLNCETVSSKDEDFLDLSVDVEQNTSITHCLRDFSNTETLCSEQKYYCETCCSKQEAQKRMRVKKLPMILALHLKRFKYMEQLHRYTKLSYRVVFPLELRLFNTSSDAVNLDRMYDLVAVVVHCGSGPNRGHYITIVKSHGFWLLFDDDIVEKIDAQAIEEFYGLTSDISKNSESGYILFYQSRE
Chain of USP54 (Q70EL1 whole entry): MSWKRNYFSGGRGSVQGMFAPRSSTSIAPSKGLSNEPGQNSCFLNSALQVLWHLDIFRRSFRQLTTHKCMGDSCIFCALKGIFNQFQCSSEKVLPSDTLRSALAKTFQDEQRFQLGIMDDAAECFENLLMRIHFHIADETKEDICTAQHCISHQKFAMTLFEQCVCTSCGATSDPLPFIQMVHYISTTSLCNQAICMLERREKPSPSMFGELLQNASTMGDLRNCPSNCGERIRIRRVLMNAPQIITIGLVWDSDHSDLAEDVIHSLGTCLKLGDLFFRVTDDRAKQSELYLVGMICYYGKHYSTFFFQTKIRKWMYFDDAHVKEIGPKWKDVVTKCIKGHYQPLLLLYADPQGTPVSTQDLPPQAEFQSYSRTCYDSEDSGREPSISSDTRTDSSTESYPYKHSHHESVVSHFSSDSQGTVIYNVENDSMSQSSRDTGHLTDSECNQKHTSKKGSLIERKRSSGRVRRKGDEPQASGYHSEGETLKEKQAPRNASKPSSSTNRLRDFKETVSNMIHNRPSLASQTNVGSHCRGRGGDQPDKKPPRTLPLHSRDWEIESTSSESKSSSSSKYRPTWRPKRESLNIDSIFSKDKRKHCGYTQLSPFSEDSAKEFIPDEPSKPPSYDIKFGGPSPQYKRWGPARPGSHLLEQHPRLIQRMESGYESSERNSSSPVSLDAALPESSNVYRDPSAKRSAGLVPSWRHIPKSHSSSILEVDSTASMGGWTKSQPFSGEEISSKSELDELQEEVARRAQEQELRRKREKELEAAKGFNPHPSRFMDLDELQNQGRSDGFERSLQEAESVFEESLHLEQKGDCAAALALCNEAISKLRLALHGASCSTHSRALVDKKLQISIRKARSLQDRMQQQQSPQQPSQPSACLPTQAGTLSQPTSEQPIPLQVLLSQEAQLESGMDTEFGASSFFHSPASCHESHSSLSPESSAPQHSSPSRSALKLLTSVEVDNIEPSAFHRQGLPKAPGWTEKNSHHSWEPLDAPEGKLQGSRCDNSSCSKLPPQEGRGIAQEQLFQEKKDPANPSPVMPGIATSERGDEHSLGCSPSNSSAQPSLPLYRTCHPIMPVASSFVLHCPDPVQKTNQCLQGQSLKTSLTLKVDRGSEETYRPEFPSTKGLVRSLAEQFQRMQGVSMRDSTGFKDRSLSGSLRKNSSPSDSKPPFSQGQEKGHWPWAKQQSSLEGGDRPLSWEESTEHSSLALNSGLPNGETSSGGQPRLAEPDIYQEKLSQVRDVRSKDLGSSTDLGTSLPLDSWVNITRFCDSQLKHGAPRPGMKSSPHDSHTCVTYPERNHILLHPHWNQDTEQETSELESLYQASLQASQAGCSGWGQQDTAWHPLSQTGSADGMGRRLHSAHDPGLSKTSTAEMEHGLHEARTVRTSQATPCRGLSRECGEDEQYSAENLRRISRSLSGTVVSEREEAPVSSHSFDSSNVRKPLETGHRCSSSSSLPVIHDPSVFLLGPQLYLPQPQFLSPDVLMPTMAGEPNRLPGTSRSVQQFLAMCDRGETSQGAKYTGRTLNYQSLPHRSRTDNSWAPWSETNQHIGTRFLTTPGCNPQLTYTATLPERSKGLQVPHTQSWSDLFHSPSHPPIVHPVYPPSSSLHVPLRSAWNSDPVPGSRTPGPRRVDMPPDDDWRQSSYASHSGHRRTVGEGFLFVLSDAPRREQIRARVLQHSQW
Chain of UniProt O00487 (O00487 whole entry): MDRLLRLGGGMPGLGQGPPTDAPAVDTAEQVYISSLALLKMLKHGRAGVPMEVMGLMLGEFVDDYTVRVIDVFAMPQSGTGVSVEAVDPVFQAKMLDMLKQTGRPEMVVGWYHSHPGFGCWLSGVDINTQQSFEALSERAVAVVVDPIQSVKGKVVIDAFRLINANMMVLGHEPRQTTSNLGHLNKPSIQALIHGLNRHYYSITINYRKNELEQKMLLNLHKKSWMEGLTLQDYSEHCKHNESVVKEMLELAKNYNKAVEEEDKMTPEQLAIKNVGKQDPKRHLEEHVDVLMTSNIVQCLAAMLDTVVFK

O=C(CCl)N1CCOC(CCc2ccccc2)C1 (stereo not given)
inactive: USP42 0.335 | USP46 -0.509 | USP47 -1.03 | USP48 -0.472 | USP5 -0.132 | USP54 0.433 | USP7 -0.763 | USP8 -0.555 | USP9X -0.43 | UniProt O00487 -0.235
